According to PubChem BioAssay AID493229 (Broad Institute, 2011):
Measured potencies and affinities stand elsewhere. Inconclusive results are not listed. Activity calls are given as the source filed them. No rule for the calls is given here.

Biological target: Protein RecA (Mycobacterium tuberculosis (strain ATCC 25618 / H37Rv)) (UniProt P9WHJ3)
Experiment: Mycobacterium tuberculosis RecA intein splicing inhibitors, confirmatory dry powder dose response (AID 493229)

Chain of Protein RecA (Mycobacterium tuberculosis (strain ATCC 25618 / H37Rv)) (P9WHJ3 whole entry, looked up): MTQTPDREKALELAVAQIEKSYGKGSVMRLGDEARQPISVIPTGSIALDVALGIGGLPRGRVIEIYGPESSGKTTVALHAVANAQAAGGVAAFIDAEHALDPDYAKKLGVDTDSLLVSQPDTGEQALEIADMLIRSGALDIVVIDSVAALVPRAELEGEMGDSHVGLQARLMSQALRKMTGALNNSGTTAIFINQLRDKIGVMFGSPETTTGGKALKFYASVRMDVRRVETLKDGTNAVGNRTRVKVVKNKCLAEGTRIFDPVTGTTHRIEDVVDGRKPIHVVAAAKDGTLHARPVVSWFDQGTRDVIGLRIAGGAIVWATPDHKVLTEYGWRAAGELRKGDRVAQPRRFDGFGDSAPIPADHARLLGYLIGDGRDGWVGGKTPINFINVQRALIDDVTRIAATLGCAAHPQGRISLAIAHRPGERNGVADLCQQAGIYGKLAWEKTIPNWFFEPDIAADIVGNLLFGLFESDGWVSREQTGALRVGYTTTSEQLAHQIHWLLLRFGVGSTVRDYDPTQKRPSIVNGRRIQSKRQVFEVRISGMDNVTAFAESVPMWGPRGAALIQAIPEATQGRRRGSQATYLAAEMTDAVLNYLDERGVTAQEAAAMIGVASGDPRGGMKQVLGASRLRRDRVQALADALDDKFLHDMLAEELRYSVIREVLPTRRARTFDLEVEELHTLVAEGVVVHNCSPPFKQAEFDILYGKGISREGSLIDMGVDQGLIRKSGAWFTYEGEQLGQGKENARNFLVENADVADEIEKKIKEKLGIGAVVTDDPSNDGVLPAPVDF

Nc1cn(-c2ccccc2)nc1-c1ccc(F)cc1
outcome: inactive
